The supplement of paper PMC10849652
About 7,900 targets were measured; listed, in parts, are those with a hit and a random draw of the rest. About 0.6% of all pairs of compound and target were hits.

Each target was assayed with CCCS(=O)(=O)Nc1ccc(F)c(C(=O)c2c[nH]c3ncc(Cl)cc23)c1F (assay: log2 fold change, soluble protein after heating vs DMSO (PISA); higher = thermal stabilisation; K562 cells, 10 uM, 30 min; active = over 0.2 and 3.5 SD of the protein, either way, in both replicates (recomputed)).
Method in brief: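 K562 cells at 2×10^6 cells/mL were given 10 μM compound for 30 min. Aliquots then went through 3 min of heating across 48°C-58°C, were pooled, and were extracted in PBS with 0.5% NP-40 at 4°C, and the supernatant after 21,000xg for 90 min was quantified by TMTpro 16plex LC-MS/MS with channel sums equalised. Thermal stability relative to control samples, from duplicates, is given as log2 fold change.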

Sequence of UniProt Q9NXW2 (Q9NXW2 whole entry, looked up): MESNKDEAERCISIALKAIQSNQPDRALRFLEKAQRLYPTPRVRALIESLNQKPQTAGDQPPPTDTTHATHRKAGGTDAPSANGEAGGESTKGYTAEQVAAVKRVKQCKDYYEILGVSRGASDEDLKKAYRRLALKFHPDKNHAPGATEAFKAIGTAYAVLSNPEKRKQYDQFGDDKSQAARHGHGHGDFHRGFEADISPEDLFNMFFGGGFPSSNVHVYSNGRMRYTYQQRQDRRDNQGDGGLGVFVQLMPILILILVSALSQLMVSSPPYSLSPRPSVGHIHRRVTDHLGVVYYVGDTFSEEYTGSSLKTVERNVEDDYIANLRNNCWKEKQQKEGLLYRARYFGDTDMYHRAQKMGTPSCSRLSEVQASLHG
Sequence of UniProt Q8N3D4 (Q8N3D4 whole entry, looked up): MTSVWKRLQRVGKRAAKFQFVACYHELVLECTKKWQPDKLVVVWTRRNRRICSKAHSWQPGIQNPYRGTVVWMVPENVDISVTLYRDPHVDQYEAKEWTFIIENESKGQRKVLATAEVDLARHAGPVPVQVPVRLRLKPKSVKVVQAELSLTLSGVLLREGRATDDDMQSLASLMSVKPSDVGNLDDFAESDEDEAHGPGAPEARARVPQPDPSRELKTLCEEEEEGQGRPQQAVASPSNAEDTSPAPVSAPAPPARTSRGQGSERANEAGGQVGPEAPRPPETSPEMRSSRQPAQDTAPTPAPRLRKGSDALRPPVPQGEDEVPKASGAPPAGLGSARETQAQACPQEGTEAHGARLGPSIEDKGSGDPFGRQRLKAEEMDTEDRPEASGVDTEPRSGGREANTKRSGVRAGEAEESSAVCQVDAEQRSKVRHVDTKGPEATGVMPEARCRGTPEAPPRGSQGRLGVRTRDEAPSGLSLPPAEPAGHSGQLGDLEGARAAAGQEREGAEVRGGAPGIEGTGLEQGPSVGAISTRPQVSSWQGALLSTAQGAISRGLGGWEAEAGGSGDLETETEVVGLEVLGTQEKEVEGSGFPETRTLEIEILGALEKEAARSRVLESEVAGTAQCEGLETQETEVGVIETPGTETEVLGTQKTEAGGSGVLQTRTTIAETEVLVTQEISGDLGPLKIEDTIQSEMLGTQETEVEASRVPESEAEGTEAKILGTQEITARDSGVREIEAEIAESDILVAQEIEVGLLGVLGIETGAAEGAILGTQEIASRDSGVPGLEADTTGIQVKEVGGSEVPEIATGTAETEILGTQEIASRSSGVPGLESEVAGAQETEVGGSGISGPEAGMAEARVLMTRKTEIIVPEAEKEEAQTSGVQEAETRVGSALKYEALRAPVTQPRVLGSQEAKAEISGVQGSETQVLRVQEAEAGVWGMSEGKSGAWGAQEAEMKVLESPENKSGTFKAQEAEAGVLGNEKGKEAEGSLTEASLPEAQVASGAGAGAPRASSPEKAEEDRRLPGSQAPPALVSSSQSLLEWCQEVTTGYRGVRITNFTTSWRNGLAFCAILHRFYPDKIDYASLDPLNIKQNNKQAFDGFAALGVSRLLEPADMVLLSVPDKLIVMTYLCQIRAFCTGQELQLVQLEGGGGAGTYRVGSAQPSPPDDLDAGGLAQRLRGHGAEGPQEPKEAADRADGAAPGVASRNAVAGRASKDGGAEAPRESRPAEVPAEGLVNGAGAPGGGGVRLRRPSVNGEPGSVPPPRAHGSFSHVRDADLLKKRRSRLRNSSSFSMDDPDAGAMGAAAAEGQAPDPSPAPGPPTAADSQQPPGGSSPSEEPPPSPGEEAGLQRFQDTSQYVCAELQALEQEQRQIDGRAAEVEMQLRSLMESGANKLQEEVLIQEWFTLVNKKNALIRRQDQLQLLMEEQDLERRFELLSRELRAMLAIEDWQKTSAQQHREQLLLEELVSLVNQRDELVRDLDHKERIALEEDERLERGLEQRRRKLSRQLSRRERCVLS
Sequence of UniProt Q9H773 (Q9H773 whole entry, looked up): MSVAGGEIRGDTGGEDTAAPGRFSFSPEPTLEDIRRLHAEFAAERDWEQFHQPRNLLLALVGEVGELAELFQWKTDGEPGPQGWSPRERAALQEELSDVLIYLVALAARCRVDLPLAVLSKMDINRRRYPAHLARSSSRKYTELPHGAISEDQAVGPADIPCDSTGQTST
Sequence of UniProt Q9H467 (Q9H467 whole entry, looked up): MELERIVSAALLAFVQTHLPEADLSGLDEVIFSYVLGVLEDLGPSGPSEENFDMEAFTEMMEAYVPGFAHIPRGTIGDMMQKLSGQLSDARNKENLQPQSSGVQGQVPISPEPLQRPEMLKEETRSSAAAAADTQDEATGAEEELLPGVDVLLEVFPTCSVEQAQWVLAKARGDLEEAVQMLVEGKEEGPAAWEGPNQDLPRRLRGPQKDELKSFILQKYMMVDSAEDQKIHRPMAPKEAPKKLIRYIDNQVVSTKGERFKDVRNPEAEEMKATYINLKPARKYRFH
Sequence of UniProt Q58WW2 (Q58WW2 whole entry, looked up): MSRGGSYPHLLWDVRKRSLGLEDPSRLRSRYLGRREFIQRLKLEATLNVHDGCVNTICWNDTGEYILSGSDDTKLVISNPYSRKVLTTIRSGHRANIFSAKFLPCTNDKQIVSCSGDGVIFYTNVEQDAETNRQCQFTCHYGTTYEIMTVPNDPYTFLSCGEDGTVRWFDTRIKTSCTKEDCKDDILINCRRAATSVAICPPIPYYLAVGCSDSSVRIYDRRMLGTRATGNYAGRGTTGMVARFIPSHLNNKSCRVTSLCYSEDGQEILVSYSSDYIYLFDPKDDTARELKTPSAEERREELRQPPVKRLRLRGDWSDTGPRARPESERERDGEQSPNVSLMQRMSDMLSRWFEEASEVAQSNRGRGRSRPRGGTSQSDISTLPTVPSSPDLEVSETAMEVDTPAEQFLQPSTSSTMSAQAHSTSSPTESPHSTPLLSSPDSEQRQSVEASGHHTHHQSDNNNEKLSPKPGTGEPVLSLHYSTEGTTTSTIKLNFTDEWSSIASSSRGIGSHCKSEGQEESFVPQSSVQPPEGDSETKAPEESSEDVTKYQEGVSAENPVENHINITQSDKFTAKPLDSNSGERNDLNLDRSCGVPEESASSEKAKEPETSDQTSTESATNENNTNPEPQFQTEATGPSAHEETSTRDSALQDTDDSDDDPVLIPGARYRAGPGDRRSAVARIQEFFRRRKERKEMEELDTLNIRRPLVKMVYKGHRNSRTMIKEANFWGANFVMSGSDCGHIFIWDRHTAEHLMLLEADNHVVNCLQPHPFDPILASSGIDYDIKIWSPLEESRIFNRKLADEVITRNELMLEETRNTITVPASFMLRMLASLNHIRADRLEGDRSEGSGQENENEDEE
Sequence of UniProt Q8N128 (Q8N128 whole entry, looked up): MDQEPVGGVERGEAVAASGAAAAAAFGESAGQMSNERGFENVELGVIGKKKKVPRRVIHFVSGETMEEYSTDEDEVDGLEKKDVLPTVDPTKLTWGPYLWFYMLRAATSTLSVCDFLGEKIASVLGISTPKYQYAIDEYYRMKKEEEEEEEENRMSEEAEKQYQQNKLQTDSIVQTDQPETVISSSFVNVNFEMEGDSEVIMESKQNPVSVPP
Sequence of UniProt Q96LJ7 (Q96LJ7 whole entry, looked up): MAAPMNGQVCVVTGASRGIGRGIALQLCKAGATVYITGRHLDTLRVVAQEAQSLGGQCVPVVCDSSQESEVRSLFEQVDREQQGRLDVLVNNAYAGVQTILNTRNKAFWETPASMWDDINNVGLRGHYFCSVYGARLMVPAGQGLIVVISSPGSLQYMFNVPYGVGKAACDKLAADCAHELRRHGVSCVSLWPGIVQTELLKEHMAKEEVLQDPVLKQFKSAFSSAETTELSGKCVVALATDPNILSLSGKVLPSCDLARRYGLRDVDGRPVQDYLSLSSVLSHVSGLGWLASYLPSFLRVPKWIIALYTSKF
Sequence of UniProt Q9H2P9 (Q9H2P9 whole entry, looked up): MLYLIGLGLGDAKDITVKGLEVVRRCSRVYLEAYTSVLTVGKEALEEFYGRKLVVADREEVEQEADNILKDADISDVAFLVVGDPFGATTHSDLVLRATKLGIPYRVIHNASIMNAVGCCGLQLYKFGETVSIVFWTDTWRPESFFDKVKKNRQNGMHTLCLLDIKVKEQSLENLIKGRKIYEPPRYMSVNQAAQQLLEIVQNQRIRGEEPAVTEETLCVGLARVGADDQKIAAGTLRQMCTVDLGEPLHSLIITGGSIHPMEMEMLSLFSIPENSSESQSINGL
Sequence of UniProt Q16254 (Q16254 whole entry, looked up): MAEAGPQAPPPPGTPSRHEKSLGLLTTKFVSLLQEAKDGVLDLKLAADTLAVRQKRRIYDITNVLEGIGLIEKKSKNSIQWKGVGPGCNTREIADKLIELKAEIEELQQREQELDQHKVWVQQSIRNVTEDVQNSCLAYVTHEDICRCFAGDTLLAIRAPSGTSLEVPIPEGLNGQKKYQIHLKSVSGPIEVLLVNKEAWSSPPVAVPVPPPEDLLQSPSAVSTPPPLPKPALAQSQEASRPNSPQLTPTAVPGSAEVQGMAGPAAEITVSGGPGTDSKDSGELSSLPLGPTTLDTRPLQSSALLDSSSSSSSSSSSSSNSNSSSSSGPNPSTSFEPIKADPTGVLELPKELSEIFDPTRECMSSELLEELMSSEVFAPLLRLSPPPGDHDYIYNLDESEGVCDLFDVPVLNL
Sequence of UniProt Q96EV8 (Q96EV8 whole entry, looked up): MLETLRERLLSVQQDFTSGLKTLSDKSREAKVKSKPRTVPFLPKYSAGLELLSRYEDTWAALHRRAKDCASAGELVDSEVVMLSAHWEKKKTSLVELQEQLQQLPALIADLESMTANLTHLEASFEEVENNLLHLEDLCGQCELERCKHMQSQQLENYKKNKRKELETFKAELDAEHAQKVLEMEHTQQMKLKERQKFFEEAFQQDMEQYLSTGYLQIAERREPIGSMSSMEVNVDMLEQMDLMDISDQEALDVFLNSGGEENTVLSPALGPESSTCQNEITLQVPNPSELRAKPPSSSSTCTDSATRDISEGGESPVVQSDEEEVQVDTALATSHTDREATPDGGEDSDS
Sequence of UniProt Q96GE9 (Q96GE9 whole entry, looked up): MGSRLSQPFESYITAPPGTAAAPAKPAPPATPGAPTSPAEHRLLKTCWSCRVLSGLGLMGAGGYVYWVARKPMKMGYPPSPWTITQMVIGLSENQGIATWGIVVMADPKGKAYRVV

log2 fold change, inactive:
FAM3A (UniProt P98173) 0.013, CTSZ (UniProt Q9UBR2) -0.045, DMXL1 (UniProt Q9Y485) 0.032, EXTL2 (UniProt Q9UBQ6) -0.031, CUEDC2 (UniProt Q9H467) 0.032, CYFIP1 (UniProt Q7L576) 0.019, ECH1 (UniProt Q13011) -0.003, FAM114A2 (UniProt Q9NRY5) 0.061, EFCAB14 (UniProt O75071) 0.012, DDX46 (UniProt Q7L014) 0.136, FAM177A1 isoform 2 (UniProt Q8N128) 0.014, DPH5 isoform 5 (UniProt Q9H2P9) 0.087, DNAJB12 (UniProt Q9NXW2) 0.008, EXOC4 (UniProt Q96A65) 0.098, DTNBP1 (UniProt Q96EV8) 0.017, DYNC1LI2 (UniProt O43237) -0.027, EBNA1BP2 (UniProt Q99848) 0.004, EEF1B2 (UniProt P24534) 0.02, DCUN1D1 (UniProt Q96GG9) 0.05, DLD (UniProt P09622) -0.01, DNAJC7 (UniProt Q99615) 0.098, DCAF6 isoform 3 (UniProt Q58WW2) -0.047, FAM50A (UniProt Q14320) 0.035, CTSH (UniProt P09668) -0.034, E2F4 (UniProt Q16254) 0.02, DCP2 (UniProt Q8IU60) 0.055, DTYMK (UniProt P23919) -0.069, EOGT (UniProt Q5NDL2) -0.098, DCTPP1 (UniProt Q9H773) -0.043, DHPS (UniProt P49366) 0.008, DHRS1 (UniProt Q96LJ7) -0.079, EXOC2 (UniProt Q96KP1) 0.062, DMAC1 (UniProt Q96GE9) -0.035, FAAP100 (UniProt Q0VG06) -0.033, DNAH5 (UniProt Q8TE73) 0.014, ERCC6 (UniProt Q03468) 0.074, ERLIN2 (UniProt O94905) 0.008, DAG1 (UniProt Q14118) -0.06, EHBP1L1 (UniProt Q8N3D4) 0.007
